PubChem BioAssay AID1159580 (chemical genetic matrix, 2015)
Among all 5,500 compounds or so, about 2,000 (36%) were called active. Inconclusive results (about 18%) are left out. Cut-off read from the data, not from the text of the source: active = normalized growth mostly below about 0.91 (no sharp cut-off); inconclusive = no clear call, values can overlap the other calls; inactive = mostly above about 0.92. The list shows a part of the results.

Assay: chemical genetic growth profiling, strain panel (AID 1159580);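 note: tested at 20 µM; growth read once vehicle control cultures reached saturation at 30 °C; 1 = growth at the plate median or of vehicle wells; lower values mean less growth of the strain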
Conditions: S. cerevisiae deletion strains, growth OD
[1] = locus YAR019C, strain CDC15, stronger effect = lower value
[2] = locus YBL105C, strain PKC1, stronger effect = lower value
[3] = locus YBR135W, strain CKS1, stronger effect = lower value
[4] = locus YBR136W, strain MEC1, stronger effect = lower value
[5] = locus YBR160W, strain CDC28, stronger effect = lower value
[6] = locus YDL017W, strain CDC7, stronger effect = lower value
[7] = locus YDL028C, strain MPS1, stronger effect = lower value
[8] = locus YDL101C, strain DUN1, stronger effect = lower value
[9] = locus YDL108W, strain KIN28, stronger effect = lower value
[10] = locus YDL132W, strain cdc53, stronger effect = lower value
[11] = locus YDL214C, strain PRR2, stronger effect = lower value
[12] = locus YDR052C, strain DBF4, stronger effect = lower value
[13] = locus YDR054C, strain cdc34, stronger effect = lower value
[14] = locus YDR226W, strain ADK1, stronger effect = lower value
[15] = locus YDR477W, strain SNF1, stronger effect = lower value
[16] = locus YER123W, strain YCK3, stronger effect = lower value
[17] = locus YER133W, strain GLC7, stronger effect = lower value
[18] = locus YFL009W, strain cdc4, stronger effect = lower value
[19] = locus YFL029C, strain CAK1, stronger effect = lower value
[20] = locus YFR003C, strain YPI1, stronger effect = lower value
[21] = locus YFR019W, strain FAB1, stronger effect = lower value
[22] = locus YFR028C, strain CDC14, stronger effect = lower value
[23] = locus YGR040W, strain KSS1, stronger effect = lower value
[24] = locus YGR052W, strain FMP48, stronger effect = lower value
[25] = locus YGR092W, strain DBF2, stronger effect = lower value
[26] = locus YHR030C, strain SLT2, stronger effect = lower value
[27] = locus YHR079C, strain IRE1, stronger effect = lower value
[28] = locus YHR082C, strain KSP1, stronger effect = lower value
[29] = locus YHR205W, strain SCH9, stronger effect = lower value
[30] = locus YIL147C, strain SLN1, stronger effect = lower value
[31] = locus YJL095W, strain BCK1, stronger effect = lower value
[32] = locus YJL128C, strain PBS2, stronger effect = lower value
[33] = locus YJL157C, strain FAR1, stronger effect = lower value
[34] = locus YJR016C, strain ILV3, stronger effect = lower value
[35] = locus YJR066W, strain TOR1 (second series), stronger effect = lower value
[36] = locus YJR066W, strain TOR1, stronger effect = lower value
[37] = locus YKL048C, strain ELM1, stronger effect = lower value
[38] = locus YKL067W, strain YNK1, stronger effect = lower value
[39] = locus YKL101W, strain HSL1, stronger effect = lower value
[40] = locus YKL193C, strain SDS22, stronger effect = lower value
[41] = locus YKL203C, strain TOR2, stronger effect = lower value
[42] = locus YLR113W, strain HOG1, stronger effect = lower value
[43] = locus YLR133W, strain CKI1, stronger effect = lower value
[44] = locus YLR403W, strain SFP1, stronger effect = lower value
[45] = locus YML070W, strain DAK1, stronger effect = lower value
[46] = locus YMR001C, strain CDC5, stronger effect = lower value
[47] = locus YMR205C, strain PFK2 (second series), stronger effect = lower value
[48] = locus YMR277W, strain FCP1, stronger effect = lower value
[49] = locus YNL006W, strain LST8, stronger effect = lower value
[50] = locus YNL020C, strain ARK1, stronger effect = lower value
[51] = locus YNL161W, strain CBK1, stronger effect = lower value
[52] = locus YNL183C, strain NPR1, stronger effect = lower value
[53] = locus YNL207W, strain RIO2, stronger effect = lower value
[54] = locus YNL222W, strain SSU72, stronger effect = lower value
[55] = locus YNL307C, strain MCK1 (second series), stronger effect = lower value
[56] = locus YOL078W, strain AVO1, stronger effect = lower value
[57] = locus YOL136C, strain PFK27, stronger effect = lower value
[58] = locus YOR061W, strain CKA2, stronger effect = lower value
[59] = locus YOR119C, strain RIO1, stronger effect = lower value
[60] = locus YOR231W, strain MKK1, stronger effect = lower value
[61] = locus YOR329C, strain SCD5, stronger effect = lower value
[62] = locus YPL031C, strain PHO85, stronger effect = lower value
[63] = locus YPL153C, strain RAD53, stronger effect = lower value
[64] = locus YPL204W, strain HRR25, stronger effect = lower value
[65] = locus YPL209C, strain IPL1, stronger effect = lower value
[66] = locus YPL256C, strain CLN2, stronger effect = lower value
[67] = locus YPR025C, strain CCL1, stronger effect = lower value
[68] = locus YPR106W, strain ISR1, stronger effect = lower value
[69] = locus YPR111W, strain DBF20, stronger effect = lower value
[70] = strain NNK1, stronger effect = lower value
[71] = strain TSCII, stronger effect = lower value

Measured: normalized growth

O=[N+]([O-])c1ccc(Sc2ccccc2)c([N+](=O)[O-])c1
active: [1] 0.862 | [2] 0.894 | [3] 0.874 | [4] 0.884 | [5] 0.896 | [6] 0.89 | [7] 0.888 | [8] 0.876 | [9] 0.88 | [10] 0.867 | [11] 0.695 | [13] 0.83 | [14] 0.858 | [18] 0.847 | [19] 0.866 | [20] 0.886 | [25] 0.271 | [26] 0.492 | [29] 0.522 | [30] 0.885 | [32] 0.757 | [34] 0.877 | [37] 0.71 | [38] 0.691 | [39] 0.662 | [40] 0.876 | [42] 0.396 | [43] 0.717 | [46] 0.868 | [47] 0.678 | [48] 0.868 | [49] 0.87 | [51] 0.864 | [53] 0.859 | [54] 0.88 | [56] 0.867 | [57] 0.65 | [61] 0.884 | [65] 0.883 | [66] 0.428 | [67] 0.893 | [68] 0.849 | [69] 0.812 | [70] 0.796 | [71] 0.853
inactive: [12] 0.913 | [15] 0.75 | [16] 0.685 | [17] 0.803 | [21] 0.84 | [22] 0.899 | [23] 0.784 | [24] 0.706 | [27] 0.655 | [28] 0.719 | [31] 0.673 | [33] 0.748 | [35] 0.756 | [36] 0.748 | [41] 0.785 | [44] 0.758 | [45] 0.689 | [50] 0.733 | [52] 0.708 | [55] 0.704 | [58] 0.768 | [59] 0.806 | [60] 0.64 | [62] 0.73 | [63] 0.723 | [64] 0.727

CC(=O)c1ccc(Sc2ccccc2)c([N+](=O)[O-])c1
active: [1] 0.877 | [2] 0.878 | [3] 0.864 | [4] 0.874 | [5] 0.876 | [6] 0.879 | [7] 0.885 | [8] 0.873 | [9] 0.876 | [10] 0.87 | [12] 0.898 | [13] 0.845 | [14] 0.857 | [18] 0.868 | [19] 0.87 | [20] 0.874 | [22] 0.865 | [25] 0.387 | [26] 0.75 | [30] 0.875 | [32] 0.778 | [34] 0.882 | [37] 0.753 | [40] 0.869 | [42] 0.698 | [46] 0.858 | [48] 0.859 | [49] 0.855 | [51] 0.869 | [53] 0.861 | [54] 0.876 | [56] 0.861 | [61] 0.881 | [65] 0.872 | [66] 0.782 | [67] 0.884 | [68] 0.866 | [69] 0.838 | [70] 0.853 | [71] 0.86
inactive: [11] 0.792 | [15] 0.788 | [16] 0.799 | [17] 0.874 | [21] 0.88 | [23] 0.78 | [24] 0.784 | [27] 0.813 | [28] 0.859 | [29] 0.773 | [31] 0.756 | [33] 0.818 | [35] 0.823 | [36] 0.811 | [38] 0.788 | [39] 0.753 | [41] 0.814 | [43] 0.79 | [44] 0.756 | [45] 0.809 | [47] 0.772 | [50] 0.803 | [52] 0.798 | [55] 0.772 | [57] 0.772 | [58] 0.815 | [59] 0.835 | [60] 0.788 | [62] 0.785 | [63] 0.79 | [64] 0.773
